Experimental findings from article PMC5540273 (PLoS ONE, 2017) are described below.

Common to all, as to conditions: concentration: 1 μM, replicates: in singlicate; n = 1
For assay [1], the system named is PIK3C2G.
Assay [2] deals with PIK3CA.
For assay [3], the system named is PIK3CB.
Assay [4] relates to PIK3CD.
The test system of assay [5] is PIK3CG.
Assay [6] relates to T1, PIK4CB.
T1 construct: gene PI4KB

Assay [7] deals with PIKFYVE.
For assay [8], the system named is PIM1.
Assay [9] deals with PIM2.
The subject of assay [10] is PIM3.
Assay [11] deals with PIP5K1A.
Assay [12] relates to PIP5K1C.
In assay [13] the test system is PIP5K2B.
Assay [14] deals with T2, PIP5K2C.
T2 construct: gene PIP4K2C

The subject of assay [15] is T3, PKAC-alpha.
T3 construct: gene PRKACA

Assay [16] deals with T4, PKAC-beta.
T4 construct: gene PRKACB

For assay [17], the system named is PKMYT1.
The subject of assay [18] is PKN1.
Assay [19] relates to PKN2.
For assay [20], the system named is PLK1.
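Also: KINOMEscan kinase panel screen.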

In the case of `Fc1cc(Cl)ccc1Nc1ccnc2cc(-c3ccc(CN4CCOCC4)o3)ccc12` [GW560109], the “%Inh” value came out at 0% in assay [1]; 0% in [2]; 0% in assay [3]; 21% in assay [4]; 0% in assay [5]; 16% in assay [6]. The “%Inh” value in assay [7] is listed as 5%; in assay [8], 0%; in [9] it was 0%; in [10], 0%; in [11], 0%; in [12] it was 44%. The “%Inh” value in assay [13] is recorded as 31%; in assay [14], 75%; in assay [15], 8%; in assay [16], 37%; in assay [17], 0%; in assay [18] it was 100%. Besides, the “%Inh” value in [19] and in assay [20] was 0% each time.
For the compound `COC(=O)Nc1nc2cc(Oc3ccc(NC(=O)Nc4cccc(SC)c4)cc3)ccc2[nH]1.Cl` [GW697999], the “%Inh” value is 85% in assay [1]; 0% in [2]; 0% in [3]; 0% in assay [4]; 0% in assay [5]; 0% in assay [6]. The “%Inh” value in assay [7] is on record as 0%; in [8] it was 12%; in assay [9], 0%; in assay [10], 0%; in assay [11] it was 56%; in assay [12], 62%. Further, the “%Inh” value is given as 20% in assay [13]; 40% in assay [14]; 0% in assay [15]; 4% in assay [16]; 0% in [17]; 0% in assay [18]. For the same compound, the “%Inh” value in assay [19] and in assay [20] was 0% throughout.
As to `CC(=O)Nc1cn2nc(Oc3cccc(NC(=O)c4cccc(C(F)(F)F)c4)c3)ccc2n1`, the “%Inh” value in [1], in [2], in assay [3], in assay [4], in assay [5] and in [6] was 0% each time. Further, the “%Inh” value in assay [7] is listed as 0%; in [8] it was 9%; in assay [9], 9%; in assay [10], 0%; in assay [11], 11%; in assay [12], 5%. In addition, the “%Inh” value in [13] was found to be 0%; in assay [14], 32%; in [15] it was 8%; in assay [16], 52%; in assay [17], 0%; in assay [18] it was 0%. In addition, the “%Inh” value in assay [19] is listed as 23%; in assay [20], 0%.
Turning to `c1ccc(Oc2ccc(Nc3ccnc4cc(-c5ccc(CN6CCCCC6)o5)ccc34)cc2)nc1` [GW567143], the “%Inh” value in assay [1], in [2], in assay [3], in assay [4], in assay [5] and in assay [6] was 0% throughout. The “%Inh” value in assay [7] is 0%; in [8] it was 0%; in assay [9], 0%; in assay [10], 0%; in assay [11] it was 9%; in [12] it was 47%. Further, the “%Inh” value in assay [13] is given as 0%; in [14], 48%; in assay [15], 2%; in [16], 0%; in assay [17] it was 0%; in assay [18] it was 0%. The “%Inh” value in assay [19] is recorded as 0%; in assay [20] it was 5%.
For the compound `Nc1ncc(-c2cn[nH]c2)c2scc(-c3ccc4c(c3)CCN4C(=O)Cc3ccccc3)c12` [GSK2593067], the “%Inh” value turned out to be 0% in assay [1]; 0% in assay [2]; 0% in assay [3]; 5% in assay [4]; 0% in assay [5]; 25% in [6]. Besides, the “%Inh” value in assay [7] was 0%; in [8] it was 0%; in assay [9] it was 0%; in assay [10] it was 0%; in assay [11], 0%; in [12] it was 30%. Further, the “%Inh” value amounted to 0% in assay [13]; 0% in [14]; 20% in [15]; 19% in assay [16]; 0% in assay [17]; 12% in assay [18]. Also, the “%Inh” value amounted to 9% in [19] and 0% in assay [20].
On to `CCn1c(-c2nonc2N)nc2c(-c3ccccc3)ncc(OCCCN)c21.O=C(O)C(F)(F)F.O=C(O)C(F)(F)F` [GSK260205], for which the “%Inh” value in assay [1] stood at 9%; in assay [2], 0%; in assay [3] it was 0%; in assay [4], 1%; in [5] it was 0%; in assay [6], 0%. In addition, the “%Inh” value in [7] was 98.8%; in assay [8], 62%; in [9] it was 2%; in [10] it was 44%; in assay [11], 35%; in assay [12], 87%. The “%Inh” value in [13] was 10%; in [14] it was 29%; in assay [15], 97.6%; in assay [16], 97.7%; in [17], 0%; in [18], 84%. Moreover, the “%Inh” value in [19] and in assay [20] was 0% each time.
With `Fc1cc(Cl)ccc1Nc1ccnc2cc(-c3ccc(CN4CCSCC4)o3)ccc12` [GW560106], the “%Inh” value stood at 0% in [1]; 0% in assay [2]; 0% in assay [3]; 9% in assay [4]; 0% in assay [5]; 0% in [6]. The “%Inh” value turned out to be 1% in assay [7]; 8% in assay [8]; 0% in [9]; 0% in assay [10]; 30% in assay [11]; 59% in assay [12]. Besides, the “%Inh” value came out at 9% in [13]; 74% in assay [14]; 27% in assay [15]; 22% in assay [16]; 0% in assay [17]; 0% in assay [18]. Also, the “%Inh” value in assay [19] and in assay [20] was 0% throughout.
For `CC(C)c1nc(-c2ccc(F)c(NS(=O)(=O)c3c(F)cccc3F)c2)c(-c2ccnc(Nc3ccc(N4CCOCC4)nc3)n2)s1` [GSK1804250], the “%Inh” value was 0% in [1]; 0% in [2]; 0% in assay [3]; 10% in assay [4]; 0% in [5]; 0% in assay [6]. Also, the “%Inh” value in assay [7] came out at 66%; in [8] it was 7%; in [9] it was 0%; in assay [10], 0%; in assay [11] it was 0%; in [12] it was 46%. Besides, the “%Inh” value in assay [13] came to 9%; in assay [14], 78%; in assay [15], 1%; in [16], 0%; in assay [17], 4%; in [18], 59%. In addition, the “%Inh” value in [19] is on record as 12%; in assay [20] it was 15%.
Take `Cl.O=C(Nc1ccc(Oc2ccc3[nH]c(NC(=O)c4ccco4)nc3c2)cc1)Nc1cc(C(F)(F)F)ccc1F` [GW683134]: the “%Inh” value was found to be 0% in assay [1]; 100% in [2]; 0% in assay [3]; 8% in assay [4]; 99.9% in assay [5]; 18% in [6]. Further, the “%Inh” value in assay [7] was determined as 0%; in [8], 0%; in assay [9], 0%; in [10] it was 0%; in assay [11], 0%; in assay [12] it was 10%. The “%Inh” value in [13] is 0%; in assay [14] it was 0%; in [15] it was 0%; in assay [16] it was 8%; in [17], 0%; in assay [18], 7%. Moreover, the “%Inh” value in assay [19] and in [20] was 0% in each case.
On to `CNc1nccc(-c2ccc3c(N)n[nH]c3c2)n1` [GSK2206003], for which the “%Inh” value is 1% in assay [1]; 0% in assay [2]; 0% in assay [3]; 0% in [4]; 17% in [5]; 0% in assay [6]. Further, the “%Inh” value in [7] is 0%; in assay [8], 18%; in assay [9], 0%; in assay [10] it was 13%; in [11] it was 54%; in assay [12], 60%. The “%Inh” value is 32% in assay [13]; 35% in assay [14]; 23% in assay [15]; 4% in assay [16]; 4% in assay [17]; 0% in assay [18]. Further, the “%Inh” value in assay [19] is given as 0%; in assay [20] it was 6%.
In the case of `CN1CCN(Cc2ccc(NC(=O)Nc3ccc(N(C)c4ccnc(Nc5ccc(CS(C)(=O)=O)cc5)n4)cc3)cc2)CC1.Cl` [GW827654], the “%Inh” value in [1] is recorded as 6%; in [2], 0%; in assay [3] it was 16%; in assay [4] it was 0%; in assay [5], 26%; in assay [6], 30%. Further, the “%Inh” value in assay [7] was found to be 7%; in assay [8], 0%; in assay [9], 0%; in assay [10], 45%; in assay [11], 74%; in assay [12], 0%. Also, the “%Inh” value in [13] worked out at 69%; in assay [14], 78%; in assay [15] it was 0%; in assay [16], 23%; in assay [17] it was 10%; in assay [18], 41%. Moreover, the “%Inh” value is on record as 0% in assay [19] and 7% in assay [20].
